Screening data: PubChem, several laboratories
zVAD death inh – blocks zVAD induced death of L929 cells; viability rescue, % at 10 µM; L929 zVAD necroptosis rescue, ATP luminescence, 24 h; with zVAD 60 µM; 0.38% of 220,000 active;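 active means activation, scaled between plate controls, above about 75%, limit read from the data; inactive means activation under that limit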
Hsp70 act – transcriptional activators of Hsp70. HeLa Hsp70 promoter luciferase reporter, luminescence; scaled: vehicle 0, proteasome-inhibitor control 100%. activation, % at 10 µM. 0.04% of 200,000 active. AID 1203;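 active means activation above the mean across all tested compounds plus 3 SD, cutoff set per campaign, cut at about 5.5% in these data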
S1P4 antagonist – blocks the human S1P4 receptor; inhibition, % at 4.98 µM; AID 1510; 0.26% of 220,000 active; S1P4-expressing cells, antagonist mode, reporter read-out; O95977; in the data active means inhibition above about 29%
Target sequence (O95977 whole entry, looked up): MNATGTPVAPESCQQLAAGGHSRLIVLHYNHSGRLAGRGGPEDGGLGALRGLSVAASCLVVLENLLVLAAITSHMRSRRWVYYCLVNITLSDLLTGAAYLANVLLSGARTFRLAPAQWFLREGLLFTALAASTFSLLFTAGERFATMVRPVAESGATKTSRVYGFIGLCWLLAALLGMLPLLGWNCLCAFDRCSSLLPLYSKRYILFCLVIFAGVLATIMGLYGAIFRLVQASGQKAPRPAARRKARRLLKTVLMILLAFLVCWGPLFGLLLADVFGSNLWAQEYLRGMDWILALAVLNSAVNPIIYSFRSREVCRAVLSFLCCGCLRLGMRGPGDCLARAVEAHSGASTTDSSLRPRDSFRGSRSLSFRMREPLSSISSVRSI
HSV replic up – HSV replication enhancement; HSV replication augmentation in cells, fold increase; maximum fold increase; 0.005% of 220,000 active; in the data active means maximum fold increase above about 1.5; tested in PC3 cells
S1P4 agonist – human S1P4 receptor agonism; AID 1509; S1P4-expressing cell line, agonist reporter assay; 0.35% of 220,000 active; activation, % at 4.98 µM; O95977; in the data active means activation above about 11%
TNF necrop inh – inhibitors of TNF-alpha induced necroptosis in Jurkat FADD-/- cells | Jurkat FADD-/- TNF necroptosis rescue, ATP luminescence, 24 h; 0 = TNF only, 100 = no-TNF cells | activation (protection from cell death), % at 10 µM | 0.068% of 220,000 active | AID 463075;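 active means activation, meaning protection from cell death, of at least 50% relative to plate controls; inactive means activation below 50%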;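 further: necroptosis triggered by 40 ng/mL TNF-alpha added together with compound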
zVAD necrop conf – confirmed blocker of zVAD induced death in L929 cells | shares compounds with zVAD death inh | L929 zVAD-induced necroptosis rescue, ATP luminescence, 24 h | activation (protection from necroptosis), % at 10 µM | 16% of 760 active | AID 463117;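 active means mean protection from necroptosis of at least 50% over duplicate tests; inactive means mean protection below 50%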
Each line names hits and unclear results; the compound was inactive in the other large screens (follow-up assays come after a bar, where shown). Hits are enriched below; roughly 1% of the tested compounds scored in any of these assays.

COCCN(C(=O)CC1C(=O)NCCN1Cc1ccc(-c2ccccc2)cc1)C(C)C (stereo not drawn)	none
CCN1CCN(Cc2ccc(NC(=O)c3cc(NC(=O)c4cnn(-c5ccccc5)c4N)cc(OC)c3)cc2C(F)(F)F)CC1	zVAD death inh 80.0 (no result: Hsp70 act, S1P4 antagonist, S1P4 agonist) | zVAD necrop conf 80.8
O=C(Nc1nccs1)c1ccc(S(=O)(=O)NCc2cccs2)cc1	zVAD death inh 100.0 | zVAD necrop conf 85.1
CC(C)N1C/C(=C/c2cccnc2)C(=O)/C(=C/c2cccnc2)C1	none
Cc1cccc(NC(=S)N=Nc2c(O)n(CN3CCOCC3)c3ccccc23)c1C	none
C(=N/Nc1nccs1)/c1cccnc1	zVAD death inh 78 | zVAD necrop conf inactive
O=C(Nc1ccc(-c2nnn(CC(=O)N3CCN(C(=O)c4ccco4)CC3)n2)cc1)c1ccccc1F	none
O=c1nc(N/N=C/C=C/c2ccccc2)cn[nH]1	none (no result: Hsp70 act)
Cc1cc(NCCCn2ccnc2)n2ncc(-c3ccc(Cl)cc3)c2n1	none
CCN1CCN(Cc2ccc(NC(=O)c3ccc(C)c(NC(=O)c4ccnnc4)c3)cc2C(F)(F)F)CC1	zVAD death inh 75.9 (no result: Hsp70 act, S1P4 antagonist, S1P4 agonist) | zVAD necrop conf 55.9
Nc1[nH]nc2nc(N3CCOCC3)nc(-c3ccccc3)c12	zVAD death inh 91.6 | zVAD necrop conf inactive
CCN(CC(=O)Nc1cccc(OC)c1)C(=O)c1ccc(C)s1	none
Oc1ccc(/C=N/Nc2nccnc2Cl)c(O)c1	none
O=C(Nc1nncs1)c1ccc(S(=O)(=O)c2ccccc2)cc1	none
COc1ccc(C(=O)Nc2ccc(-c3nnn(CC(=O)NCc4ccco4)n3)cc2)cc1	zVAD death inh 77.0 (no result: Hsp70 act) | zVAD necrop conf inactive
COc1cc(OC)cc(C(=O)OCC(=O)NCc2ccc3c(c2)OCO3)c1	none
Cn1c(C(=O)NCCN2CCOCC2)cc2c(=O)n(C)c3ccccc3c21	none
CCc1ccc(/C=C2\Oc3ccc(C(=O)OC)cc3C2=O)cc1	none
CC(=O)Nc1ccc(S(=O)(=O)Oc2ccc(C(=S)N3CCC(O)CC3)cc2)cc1	none (no result: HSV replic up)
CCCn1cnc2cc(NC(=O)c3cccs3)ccc21	none
CC(C)CC(NC(=O)C(COC(C)(C)C)NC(=O)C(Cc1ccc(O)cc1)NC(=O)C(CO)NC(=O)C(Cc1c[nH]c2ccccc12)NC(=O)C(Cc1cnc[nH]1)NC(=O)C1CCC(=O)N1)C(=O)N[C@@H](CCCN=C(N)N)C(=O)N1CCCC1C(=O)NNC(N)=O (stereo partly drawn)	none (no result: zVAD death inh, Hsp70 act, S1P4 antagonist, S1P4 agonist, TNF necrop inh)
CCOC(=O)CN1C(=O)N[C@@H](c2cccc(C(F)(F)F)c2)[C@H](C(C)=O)[C@H]1C	none (no result: zVAD death inh, Hsp70 act, S1P4 antagonist, S1P4 agonist, TNF necrop inh)
Cc1cc(NCCCN2CCOCC2)n2ncc(-c3ccc(Cl)cc3)c2n1	zVAD death inh 84 | zVAD necrop conf inactive
CC1CCC/C=C/C(=O)c2c(O)cc(O)cc2CC(=O)O1 (stereo not drawn)	zVAD death inh 83.9 (no result: Hsp70 act, S1P4 antagonist, S1P4 agonist) | zVAD necrop conf inactive
Cc1ccc(CN2CCN(Cc3cn[nH]c3-c3ccccc3)CC2CCO)o1 (stereo not drawn)	none
CN(c1cccc(Cl)c1)S(=O)(=O)c1cccc(C(=O)Nc2nc3ccccc3[nH]2)c1	none
O=C1C(=O)N(CCc2c[nH]c3ccccc23)C(c2cccnc2)/C1=C(/O)c1ccccc1 (stereo not drawn)	none
COC(=O)C1=CN(C(C)C)C=C(C(=O)OC)C1c1cccc(OC)c1	none (no result: HSV replic up)
CC(C)(C)c1cc(NCc2ccccn2)n2ncc(-c3ccc(Cl)cc3)c2n1	zVAD death inh 77.3 (no result: Hsp70 act) | zVAD necrop conf inactive
O=C(Cc1nc2ccccc2[nH]1)N/N=C/c1ccccc1	none
CC(C)c1ccc(-c2nc(N3CCCC3)nc3n[nH]c(N)c23)cc1	none
O=C(O)c1cccc2c(/C=N/Nc3ccccn3)c[nH]c12	zVAD death inh 83.6 (no result: Hsp70 act) | zVAD necrop conf inactive
S=C(NCc1cccs1)NCC1CCCO1 (stereo not drawn)	none
Cc1ccc(NC(=O)c2noc3c2CCCCC3)cc1	zVAD death inh 82 | zVAD necrop conf inactive
Cc1cc(C(=O)COc2cccc(-n3cnnn3)c2)c(C)n1-c1ccccc1	zVAD death inh 81 | zVAD necrop conf inactive
O=[N+]([O-])c1cccc(-c2nnc(SCc3cccnc3)o2)c1	none
COc1ccccc1NC(=O)CCSc1nnc(-c2ccncc2)o1	none
COC(=O)CCc1c(C)[nH]c(C(=O)OCc2ccccc2)c1C	zVAD death inh 76 | zVAD necrop conf inactive
COc1cc2oc(-c3ccc(O)cc3)cc(=O)c2c(OC)c1O	none (no result: Hsp70 act)
O=C(N/N=C/c1ccc(-c2ccccc2Cl)o1)c1ccccc1	none
Cc1cc(C)nc(/N=C(\N)Nc2ccc([N+](=O)[O-])cc2)n1	none
O=C(Nc1nccs1)c1ccc(S(=O)(=O)NCC2CCCCC2)cc1	zVAD death inh 122.7 | zVAD necrop conf 52.5
Cc1ccc(C(=O)CCC(=O)Nc2cccc(C(F)(F)F)c2)cc1	none
CN(C)CCNC(=O)Cc1ncc(C(F)(F)F)cc1Cl	none
O=[N+]([O-])c1ccc2c(c1)ncn2-c1ccccc1	zVAD death inh 83 | zVAD necrop conf inactive
O=C(Cn1nnc(-c2ccc(NC(=O)c3ccccc3F)cc2)n1)NCc1ccc(F)cc1	zVAD death inh 83.8 (no result: Hsp70 act) | zVAD necrop conf inactive
O=C(COc1ccc(Cl)cc1)Nc1cc(S(=O)(=O)N2CCCCC2)ccc1N1CCCCC1	none (no result: HSV replic up)
CCc1nnc(NC(=O)C=C(C)C)s1	none
COc1cccc(CNCCO)c1OCc1ccccc1Cl	none
CC(C)(C)c1ccc(NC(=O)COC(=O)C2(C)CC2(Cl)Cl)cc1 (stereo not drawn)	zVAD death inh 76.7 | zVAD necrop conf inactive
O=C(NCCN1C(=O)C2C3C=CC(C3)C2C1=O)Nc1ccc(Br)cc1 (stereo not drawn)	zVAD death inh 75.5 | zVAD necrop conf inactive
C=CCOc1ccc(CNn2c(C)n[nH]c2=S)cc1OC	none
COc1cccc(NC(=O)Nc2cc(Cl)ccc2C)c1	zVAD death inh 76.8 | zVAD necrop conf inactive
CCOCC(=O)Nc1nc2ccc(OC)cc2s1	none
O=c1nc(N/N=C/c2c[nH]c3ccccc23)cn[nH]1	none (no result: Hsp70 act)
Cc1ccc2c(c1)N(C(=O)NC1CCCCC1)C(C)(C)CC2C (stereo not drawn)	zVAD death inh 81.8 | zVAD necrop conf 81.1
O=C(Nc1ccccc1F)c1cc2nc(C(F)F)cc(C(F)F)n2n1	none
CCOC(=O)c1c(NC(=O)N/N=C/c2ccc(O)c(OC)c2)sc(C(C)=O)c1C	zVAD death inh 78 (no result: Hsp70 act) | zVAD necrop conf inactive
CCOc1ccc2nc(NC(=O)CN3CCOCC3)sc2c1	none
COc1cc2[nH]c3c(Cl)ncnc3c2cc1OC	zVAD death inh 76.8 | zVAD necrop conf inactive
Cc1ccc(Nc2nc(-c3ccc(O)c(O)c3)cs2)nc1	zVAD death inh 79 | zVAD necrop conf inactive
CCCN(CCC)CCNC(=O)c1cc2c(=O)n(C)c3ccccc3c2n1C	zVAD death inh 78 | zVAD necrop conf inactive
